# Reference: article PMC7862700, “An all-to-all approach to the identification of sequence-specific readers for epigenetic DNA modifications on cytosine”
# Key:
# Test in all cases: DAPPL (digital affinity profiling via proximity ligation, sequencing); 10 mM Tris-HCl pH 7.5, 50 mM NaCl, 1 mM DTT, 4% glycerol, room temperature, 30 min; GST-TFs on glutathione beads, 16-mer random dsDNA library, 0.1% formaldehyde crosslink after washing; high values mean tight binding
# Conditions in all cases: protein: recombinant; tags: N-terminal GST; dsDNA, one strand shown
# [1] = target: T1, ELK1 (Homo sapiens, UniProt P19419 1-428)
# T1 sequence: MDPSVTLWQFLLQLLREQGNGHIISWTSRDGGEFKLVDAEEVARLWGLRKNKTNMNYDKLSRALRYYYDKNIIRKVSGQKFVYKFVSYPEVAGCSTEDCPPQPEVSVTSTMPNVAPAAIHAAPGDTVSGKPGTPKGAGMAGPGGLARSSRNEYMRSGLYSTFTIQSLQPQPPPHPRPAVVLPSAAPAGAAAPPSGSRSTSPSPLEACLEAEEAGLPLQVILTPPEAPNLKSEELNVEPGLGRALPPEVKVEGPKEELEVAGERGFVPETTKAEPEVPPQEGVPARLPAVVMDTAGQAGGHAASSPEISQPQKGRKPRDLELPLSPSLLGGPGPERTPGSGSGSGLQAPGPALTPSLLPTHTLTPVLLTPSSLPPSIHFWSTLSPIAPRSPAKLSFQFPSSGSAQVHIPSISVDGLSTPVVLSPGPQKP
# Method in brief: (§1)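 GST fusions of human transcription factors were expressed in yeast and captured with glutathione beads. Once given DNA barcodes and pooled alongside a tag-only sample, they were incubated for 30 min at room temperature with 200 nmole of a random double-stranded 16-mer DNA library in Tris/NaCl/DTT/glycerol buffer, then washed, crosslinked (0.1% formaldehyde), proximity-ligated, PCR-amplified and sequenced on an Illumina NextSeq500. The binding signal of each hexamer is its read frequency for a factor divided by its frequency for the tag-only sample.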
# [2] = target: T2, GABPA (Homo sapiens, UniProt Q06546 1-454)
# T2 sequence: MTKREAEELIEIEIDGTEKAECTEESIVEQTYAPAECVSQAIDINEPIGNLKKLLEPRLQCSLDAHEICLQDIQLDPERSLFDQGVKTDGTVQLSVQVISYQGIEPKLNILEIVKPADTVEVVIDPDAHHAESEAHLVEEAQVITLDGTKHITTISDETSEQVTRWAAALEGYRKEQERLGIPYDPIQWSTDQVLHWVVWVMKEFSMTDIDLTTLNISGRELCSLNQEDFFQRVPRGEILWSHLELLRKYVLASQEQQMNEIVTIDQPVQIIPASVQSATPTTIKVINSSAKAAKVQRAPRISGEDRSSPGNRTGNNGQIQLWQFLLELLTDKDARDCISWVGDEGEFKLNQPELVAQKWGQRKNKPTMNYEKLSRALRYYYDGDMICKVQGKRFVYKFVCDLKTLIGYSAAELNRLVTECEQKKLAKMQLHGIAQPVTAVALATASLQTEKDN
# Method in brief: as §1
# [3] = target: T3, ERG (Homo sapiens, UniProt P11308 1-479)
# T3 sequence: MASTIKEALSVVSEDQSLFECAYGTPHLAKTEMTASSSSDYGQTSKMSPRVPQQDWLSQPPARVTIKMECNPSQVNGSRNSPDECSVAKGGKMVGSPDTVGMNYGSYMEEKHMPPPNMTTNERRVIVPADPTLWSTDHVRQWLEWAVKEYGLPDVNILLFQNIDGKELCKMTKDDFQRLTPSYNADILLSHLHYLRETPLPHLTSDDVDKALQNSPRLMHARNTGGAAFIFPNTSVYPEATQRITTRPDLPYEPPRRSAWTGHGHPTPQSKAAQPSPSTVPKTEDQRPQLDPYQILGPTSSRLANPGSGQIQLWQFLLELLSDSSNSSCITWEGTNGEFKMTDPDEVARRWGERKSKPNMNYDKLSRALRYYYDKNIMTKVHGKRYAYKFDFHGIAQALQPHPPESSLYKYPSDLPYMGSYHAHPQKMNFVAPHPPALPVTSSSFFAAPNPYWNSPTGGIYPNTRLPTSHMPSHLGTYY
# Method in brief: as §1
# [4] = target: T4, EHF (Homo sapiens, UniProt Q9NZC4 1-300)
# T4 sequence: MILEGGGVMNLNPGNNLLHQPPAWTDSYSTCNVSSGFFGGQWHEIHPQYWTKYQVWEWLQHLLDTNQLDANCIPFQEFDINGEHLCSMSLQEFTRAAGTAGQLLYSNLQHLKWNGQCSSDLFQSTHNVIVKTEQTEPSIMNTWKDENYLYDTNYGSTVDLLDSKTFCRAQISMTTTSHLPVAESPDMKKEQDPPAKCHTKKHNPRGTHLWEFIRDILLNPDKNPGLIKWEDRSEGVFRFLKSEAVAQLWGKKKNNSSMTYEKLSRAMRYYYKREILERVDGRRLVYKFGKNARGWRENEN
# Method in brief: as §1
# [5] = target: T5, FEV (Homo sapiens, UniProt Q99581 1-238)
# T5 sequence: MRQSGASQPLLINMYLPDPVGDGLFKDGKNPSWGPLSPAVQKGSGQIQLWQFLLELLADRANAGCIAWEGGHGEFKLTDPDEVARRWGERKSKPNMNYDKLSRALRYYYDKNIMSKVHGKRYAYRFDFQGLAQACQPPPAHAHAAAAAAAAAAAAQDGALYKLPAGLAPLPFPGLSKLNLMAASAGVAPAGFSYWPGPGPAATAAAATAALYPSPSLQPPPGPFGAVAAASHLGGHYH
# Method in brief: as §1
# [6] = target: ETV5 (Homo sapiens, UniProt P41161 1-510)
# Method in brief: as §1
# [7] = target: T6, ETS2 (Homo sapiens, UniProt P15036 1-469)
# T6 sequence: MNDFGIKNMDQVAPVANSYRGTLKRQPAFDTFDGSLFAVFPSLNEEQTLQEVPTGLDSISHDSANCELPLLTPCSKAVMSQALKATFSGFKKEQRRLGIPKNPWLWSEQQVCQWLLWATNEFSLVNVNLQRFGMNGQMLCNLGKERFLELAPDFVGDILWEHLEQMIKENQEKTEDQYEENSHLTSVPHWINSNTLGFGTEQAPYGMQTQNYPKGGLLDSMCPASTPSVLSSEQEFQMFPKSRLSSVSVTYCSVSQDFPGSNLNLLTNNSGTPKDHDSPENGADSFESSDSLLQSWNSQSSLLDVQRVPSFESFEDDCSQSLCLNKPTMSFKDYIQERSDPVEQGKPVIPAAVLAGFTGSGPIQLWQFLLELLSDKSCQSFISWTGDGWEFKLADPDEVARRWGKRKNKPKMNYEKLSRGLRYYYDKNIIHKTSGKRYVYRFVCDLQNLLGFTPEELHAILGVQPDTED
# Method in brief: as §1
# [8] = target: T7, ETV7 (Homo sapiens, UniProt Q9Y603 1-341)
# T7 sequence: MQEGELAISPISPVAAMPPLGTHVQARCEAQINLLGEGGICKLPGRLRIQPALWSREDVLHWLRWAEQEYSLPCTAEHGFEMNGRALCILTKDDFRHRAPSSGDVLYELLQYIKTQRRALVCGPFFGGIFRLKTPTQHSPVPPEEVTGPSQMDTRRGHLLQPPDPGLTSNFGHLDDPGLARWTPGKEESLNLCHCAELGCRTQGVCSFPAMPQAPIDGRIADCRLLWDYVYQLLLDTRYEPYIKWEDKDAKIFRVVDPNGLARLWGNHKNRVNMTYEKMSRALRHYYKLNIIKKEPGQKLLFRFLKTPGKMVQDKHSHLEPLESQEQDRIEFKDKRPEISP
# Method in brief: as §1
# [9] = target: ETV6 (Homo sapiens, UniProt P41212 1-452)
# Method in brief: as §1
# [10] = target: SPIB (Homo sapiens, UniProt Q01892 1-262)
# Method in brief: as §1
# [11] = target: T8, ELK3 (Homo sapiens, UniProt P41970 1-407)
# T8 sequence: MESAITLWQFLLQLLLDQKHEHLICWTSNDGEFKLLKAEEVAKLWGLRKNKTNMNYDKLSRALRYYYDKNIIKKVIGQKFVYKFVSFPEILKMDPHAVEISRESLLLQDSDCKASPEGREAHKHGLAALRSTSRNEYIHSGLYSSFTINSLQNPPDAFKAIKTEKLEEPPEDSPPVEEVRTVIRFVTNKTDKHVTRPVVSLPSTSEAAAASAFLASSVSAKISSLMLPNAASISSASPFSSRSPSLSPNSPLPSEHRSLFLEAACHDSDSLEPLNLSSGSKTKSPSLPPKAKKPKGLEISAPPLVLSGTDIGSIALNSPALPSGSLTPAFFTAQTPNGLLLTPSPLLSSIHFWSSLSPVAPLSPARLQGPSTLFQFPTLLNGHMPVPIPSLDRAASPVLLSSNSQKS
# Method in brief: as §1
# [12] = target: ELF4 (Homo sapiens, UniProt Q99607 1-663)
# Method in brief: as §1
# [13] = target: T9, ELF3 (Homo sapiens, UniProt P78545 1-371)
# T9 sequence: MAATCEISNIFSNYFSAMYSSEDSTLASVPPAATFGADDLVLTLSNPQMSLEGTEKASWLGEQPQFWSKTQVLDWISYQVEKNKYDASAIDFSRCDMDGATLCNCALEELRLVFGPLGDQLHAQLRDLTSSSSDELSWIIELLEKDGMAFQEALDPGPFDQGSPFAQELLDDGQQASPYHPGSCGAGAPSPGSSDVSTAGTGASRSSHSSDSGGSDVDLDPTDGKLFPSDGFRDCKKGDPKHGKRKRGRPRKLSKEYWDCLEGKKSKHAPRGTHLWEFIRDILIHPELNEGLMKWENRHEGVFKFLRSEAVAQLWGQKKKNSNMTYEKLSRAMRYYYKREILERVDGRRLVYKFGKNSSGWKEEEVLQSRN
# Method in brief: as §1
# [14] = target: T10, ERF (Homo sapiens, UniProt P50548 1-548)
# T10 sequence: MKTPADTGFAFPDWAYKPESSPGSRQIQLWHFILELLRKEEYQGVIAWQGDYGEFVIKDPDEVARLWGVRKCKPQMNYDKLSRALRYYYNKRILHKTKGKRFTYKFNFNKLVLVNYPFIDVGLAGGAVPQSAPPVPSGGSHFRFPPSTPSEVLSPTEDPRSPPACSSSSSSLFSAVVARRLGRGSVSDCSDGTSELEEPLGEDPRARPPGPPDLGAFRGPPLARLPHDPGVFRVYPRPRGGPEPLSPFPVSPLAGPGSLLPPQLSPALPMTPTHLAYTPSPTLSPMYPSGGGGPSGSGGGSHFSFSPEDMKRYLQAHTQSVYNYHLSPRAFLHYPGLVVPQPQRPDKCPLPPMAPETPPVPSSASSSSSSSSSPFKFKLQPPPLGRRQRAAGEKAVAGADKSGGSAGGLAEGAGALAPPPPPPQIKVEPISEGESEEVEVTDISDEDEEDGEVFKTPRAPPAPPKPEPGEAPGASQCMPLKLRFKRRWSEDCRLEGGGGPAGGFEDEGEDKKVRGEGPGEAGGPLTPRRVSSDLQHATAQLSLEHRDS
# Method in brief: as §1
# [15] = target: T11, ETV3L (Homo sapiens, UniProt Q6ZN32 1-361)
# T11 sequence: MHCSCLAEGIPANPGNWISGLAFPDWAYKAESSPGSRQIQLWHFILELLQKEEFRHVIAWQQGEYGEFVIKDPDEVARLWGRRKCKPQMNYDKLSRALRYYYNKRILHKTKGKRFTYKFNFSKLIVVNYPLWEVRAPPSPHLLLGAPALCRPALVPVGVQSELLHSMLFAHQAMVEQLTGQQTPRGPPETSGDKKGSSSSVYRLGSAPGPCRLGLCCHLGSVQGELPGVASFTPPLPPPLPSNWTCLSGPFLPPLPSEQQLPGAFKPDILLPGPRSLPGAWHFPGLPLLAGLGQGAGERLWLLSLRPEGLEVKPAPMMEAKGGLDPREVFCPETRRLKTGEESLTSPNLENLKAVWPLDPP
# Method in brief: as §1
# [16] = target: T12, SPDEF (Homo sapiens, UniProt O95238 1-335)
# T12 sequence: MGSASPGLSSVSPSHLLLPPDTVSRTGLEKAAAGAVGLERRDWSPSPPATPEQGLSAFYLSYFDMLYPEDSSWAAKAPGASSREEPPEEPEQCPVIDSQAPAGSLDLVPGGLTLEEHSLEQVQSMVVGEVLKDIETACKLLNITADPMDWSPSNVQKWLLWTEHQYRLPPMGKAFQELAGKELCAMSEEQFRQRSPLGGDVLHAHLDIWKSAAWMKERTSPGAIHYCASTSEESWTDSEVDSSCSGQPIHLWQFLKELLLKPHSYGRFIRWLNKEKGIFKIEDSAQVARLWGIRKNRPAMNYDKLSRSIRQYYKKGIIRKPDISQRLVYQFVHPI
# Method in brief: as §1
# ETV6, sequence (P41212 whole entry): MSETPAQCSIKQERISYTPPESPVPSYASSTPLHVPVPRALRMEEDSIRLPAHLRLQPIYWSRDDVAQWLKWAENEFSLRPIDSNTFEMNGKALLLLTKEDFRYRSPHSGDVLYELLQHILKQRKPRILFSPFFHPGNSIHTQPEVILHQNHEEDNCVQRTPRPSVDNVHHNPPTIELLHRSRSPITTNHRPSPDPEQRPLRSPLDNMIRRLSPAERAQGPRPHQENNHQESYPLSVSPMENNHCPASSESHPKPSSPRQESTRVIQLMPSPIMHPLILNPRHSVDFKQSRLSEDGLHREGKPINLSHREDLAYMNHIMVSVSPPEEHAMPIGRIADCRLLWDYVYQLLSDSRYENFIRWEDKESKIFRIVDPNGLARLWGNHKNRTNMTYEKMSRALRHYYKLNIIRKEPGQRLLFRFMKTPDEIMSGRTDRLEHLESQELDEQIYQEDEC
# ETV5, sequence (P41161 whole entry): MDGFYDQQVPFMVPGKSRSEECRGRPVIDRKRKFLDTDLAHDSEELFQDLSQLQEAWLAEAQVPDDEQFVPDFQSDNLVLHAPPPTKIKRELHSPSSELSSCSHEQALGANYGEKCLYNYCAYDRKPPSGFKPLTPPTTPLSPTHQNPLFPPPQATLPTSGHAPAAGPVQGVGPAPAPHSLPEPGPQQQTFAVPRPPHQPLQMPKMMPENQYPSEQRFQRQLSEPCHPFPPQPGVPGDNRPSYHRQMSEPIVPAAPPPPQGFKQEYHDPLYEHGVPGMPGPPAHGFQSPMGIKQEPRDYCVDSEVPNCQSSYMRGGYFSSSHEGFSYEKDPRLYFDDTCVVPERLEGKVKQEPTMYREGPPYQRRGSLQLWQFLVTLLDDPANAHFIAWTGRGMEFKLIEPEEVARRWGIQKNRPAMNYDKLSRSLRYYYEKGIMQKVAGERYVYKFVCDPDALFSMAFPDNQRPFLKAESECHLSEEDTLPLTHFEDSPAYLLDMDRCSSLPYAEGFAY
# SPIB, sequence (Q01892 whole entry): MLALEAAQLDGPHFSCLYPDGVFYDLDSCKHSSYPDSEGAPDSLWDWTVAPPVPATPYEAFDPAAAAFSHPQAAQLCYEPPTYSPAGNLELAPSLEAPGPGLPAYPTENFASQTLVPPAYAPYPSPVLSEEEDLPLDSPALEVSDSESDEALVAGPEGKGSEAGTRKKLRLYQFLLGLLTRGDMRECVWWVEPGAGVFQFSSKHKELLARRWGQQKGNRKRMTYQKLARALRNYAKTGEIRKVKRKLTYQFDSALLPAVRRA
# ELF4, sequence (Q99607 whole entry): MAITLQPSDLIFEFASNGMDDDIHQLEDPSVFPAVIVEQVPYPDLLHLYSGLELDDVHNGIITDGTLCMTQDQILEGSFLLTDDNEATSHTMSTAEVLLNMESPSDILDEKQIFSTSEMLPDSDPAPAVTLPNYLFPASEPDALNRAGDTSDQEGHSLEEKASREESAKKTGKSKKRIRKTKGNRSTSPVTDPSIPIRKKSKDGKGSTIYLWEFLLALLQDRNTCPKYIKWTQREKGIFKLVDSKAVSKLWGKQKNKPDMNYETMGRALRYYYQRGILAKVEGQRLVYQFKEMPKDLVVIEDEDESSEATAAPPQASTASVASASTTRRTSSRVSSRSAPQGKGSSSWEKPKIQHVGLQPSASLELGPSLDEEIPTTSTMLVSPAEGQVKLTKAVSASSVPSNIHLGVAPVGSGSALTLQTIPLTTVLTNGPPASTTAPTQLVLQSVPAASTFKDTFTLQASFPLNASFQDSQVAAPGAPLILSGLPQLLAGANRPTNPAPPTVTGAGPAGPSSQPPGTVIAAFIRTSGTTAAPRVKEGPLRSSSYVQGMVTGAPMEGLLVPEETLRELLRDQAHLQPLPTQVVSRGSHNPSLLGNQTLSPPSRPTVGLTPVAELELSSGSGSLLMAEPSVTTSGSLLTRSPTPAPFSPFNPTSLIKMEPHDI
Sequence,binding signal [1],binding signal [2],binding signal [3],binding signal [4],binding signal [5],binding signal [6],binding signal [7],binding signal [8],binding signal [9],binding signal [10],binding signal [11],binding signal [12],binding signal [13],binding signal [14],binding signal [15],binding signal [16]
TGGCGA,"1.02 fold enrichment (6-mer frequency, TF over GST control)","1.01 fold enrichment (6-mer frequency, TF over GST control)","1.02 fold enrichment (6-mer frequency, TF over GST control)","1.01 fold enrichment (6-mer frequency, TF over GST control)","1.02 fold enrichment (6-mer frequency, TF over GST control)","1.01 fold enrichment (6-mer frequency, TF over GST control)","1.06 fold enrichment (6-mer frequency, TF over GST control)","1.07 fold enrichment (6-mer frequency, TF over GST control)","1.03 fold enrichment (6-mer frequency, TF over GST control)",–,–,–,–,–,–,–
TAGGAT,–,–,"1.07 fold enrichment (6-mer frequency, TF over GST control)","1.06 fold enrichment (6-mer frequency, TF over GST control)",–,"1.03 fold enrichment (6-mer frequency, TF over GST control)","1.03 fold enrichment (6-mer frequency, TF over GST control)",–,"1.06 fold enrichment (6-mer frequency, TF over GST control)","1.03 fold enrichment (6-mer frequency, TF over GST control)","1.03 fold enrichment (6-mer frequency, TF over GST control)","1 fold enrichment (6-mer frequency, TF over GST control)","1.03 fold enrichment (6-mer frequency, TF over GST control)","1.02 fold enrichment (6-mer frequency, TF over GST control)","1.06 fold enrichment (6-mer frequency, TF over GST control)","1.22 fold enrichment (6-mer frequency, TF over GST control)"
